In test [1] the target is Lysosomal acid glucosylceramidase (Homo sapiens) (UniProt P04062). Briefly: Glucocerebrosidase-p2 (AID 348; in the data active = potency below about 10 µM; note: potency is the fitted concentration of half-maximal effect). Conditions: purified GBA, blue fluorogenic substrate, 40 min. The gist of the method:
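Compounds titrated from 0.6 nM upwards against 0.2 nM enzyme in pH 5.9 citric acid/KH2PO4, taurocholate, tween-20; blue fluorogenic substrate 80 uM, 40 min room temperature, stopped and read Ex 365/Em 440 for AC50.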

A short description of test [2]: AP1 Signaling Pathway (AID 357).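 Note: ME-180 reporter cells stimulated with EGF at its EC50 level; % is set by controls: 0 for no effect and ±100 for the full control effect.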 To be noted: ME-180 AP-1-bla reporter, EGF-induced, beta-lactamase ratio, 5 h; at 7.69 µM (top of the series) unless noted. The gist of the method: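 First, ME-180 AP-1-bla cells were cultured overnight at 37 °C in low-serum Opti-MEM. Next, titrated compounds with EC50 EGF were incubated 5 hours. Finally, CCF4 was added for 2.5 hours and the 460/530 nm ratio recorded.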

The target in test [3] is Cytochrome P450 1A2 (Homo sapiens) (UniProt P05177). The test can be described thus: p450-cyp1a2 (AID 410; calls by dose curve;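 note: -100% = full effect of reference inhibitor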). Conditions: recombinant CYP1A2, luciferin-ME demethylation, luminescence; series mostly up to 57 µM. A digest of the protocol: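 Inhibition was calculated relative to 57 uM furafylline (full inhibition). The reaction used human CYP1A2 at 20nM with Luciferin-ME at its Km, 100uM, driven by an NADPH-regenerating system for 60 min at room temperature.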
Chain of Cytochrome P450 1A2 (Homo sapiens) (P05177 whole entry, looked up): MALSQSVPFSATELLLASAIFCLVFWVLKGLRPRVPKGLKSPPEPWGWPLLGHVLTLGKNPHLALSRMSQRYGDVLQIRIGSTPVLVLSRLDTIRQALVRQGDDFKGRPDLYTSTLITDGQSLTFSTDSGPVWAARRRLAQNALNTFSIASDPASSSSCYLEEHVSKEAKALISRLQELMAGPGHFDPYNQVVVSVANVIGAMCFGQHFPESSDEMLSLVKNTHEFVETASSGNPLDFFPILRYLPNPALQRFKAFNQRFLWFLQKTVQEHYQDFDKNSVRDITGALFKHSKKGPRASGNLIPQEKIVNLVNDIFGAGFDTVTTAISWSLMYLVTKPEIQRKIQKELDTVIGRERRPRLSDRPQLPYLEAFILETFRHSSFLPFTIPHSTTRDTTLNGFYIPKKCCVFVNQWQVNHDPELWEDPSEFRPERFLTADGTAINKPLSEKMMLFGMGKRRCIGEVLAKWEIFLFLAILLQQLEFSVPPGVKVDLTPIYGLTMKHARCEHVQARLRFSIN

Test [4] in a line: NFAT Signaling Pathway (AID 444).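 Note: carbachol stimulus at about its EC50 of 1 µM final; % is set by controls: 0 for no effect and ±100 for the full control effect.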 Conditions: Jurkat NFAT-bla M1, carbachol, beta-lactamase ratio, 5 h; at 7.69 µM (top of the series) unless noted. The gist of the method:
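Read-out: CCF4 FRET ratio (460 nm/530 nm) after 1 h RT dye loading, used for %activity and AC50 from titration series. Cells: Jurkat NFAT-β-lactamase/M1 line, treated with compound plus 1 uM carbachol for 5 h, 37 °C.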

The nature of test [5]: Stat Signaling Pathway (AID 446).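 Note: ME-180 cervical cancer cells given 40 pM IL-6 alongside compound; SIE-controlled beta-lactamase reporter measured as 460/530 nm FRET emission ratio; % is set by controls: 0 for no effect and ±100 for the full control effect.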 To be noted: ME-180 (cervical carcinoma) SIE beta-lactamase reporter, IL-6 stimulated, 5 h; at 7.69 µM (top of the series) unless noted. A digest of the protocol:
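ME-180 SIE-bla cells; overnight plating; cpd + IL-6 40 pM, 5 h, 37 C; LiveBLAzer 2.5 h RT; 460/530 nm emission ratio. Normalized to 300 pM IL-6 and 125 nM JAK inhibitor controls.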

In test [6] the target is Glucocorticoid receptor (Homo sapiens) (UniProt P04150). The test can be described thus: GR-EFC Redistribution (AID 451; calls by dose curve; note: potency is the fitted concentration of half-maximal effect). To be noted: CHO-K1 GR-EFC translocation, beta-gal luminescence, 2 h. A digest of the protocol: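 Translocation of GR-ED fusion to nuclear EA restores b-gal, read by luminescence after 1 h room-temperature detection. Engineered CHO-K1 biosensor cells, 1,000/well, exposed 2 h at 37 C to titrations up to 46 uM final.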
Chain of Glucocorticoid receptor (Homo sapiens) (P04150 whole entry, looked up, the tested form may be a part): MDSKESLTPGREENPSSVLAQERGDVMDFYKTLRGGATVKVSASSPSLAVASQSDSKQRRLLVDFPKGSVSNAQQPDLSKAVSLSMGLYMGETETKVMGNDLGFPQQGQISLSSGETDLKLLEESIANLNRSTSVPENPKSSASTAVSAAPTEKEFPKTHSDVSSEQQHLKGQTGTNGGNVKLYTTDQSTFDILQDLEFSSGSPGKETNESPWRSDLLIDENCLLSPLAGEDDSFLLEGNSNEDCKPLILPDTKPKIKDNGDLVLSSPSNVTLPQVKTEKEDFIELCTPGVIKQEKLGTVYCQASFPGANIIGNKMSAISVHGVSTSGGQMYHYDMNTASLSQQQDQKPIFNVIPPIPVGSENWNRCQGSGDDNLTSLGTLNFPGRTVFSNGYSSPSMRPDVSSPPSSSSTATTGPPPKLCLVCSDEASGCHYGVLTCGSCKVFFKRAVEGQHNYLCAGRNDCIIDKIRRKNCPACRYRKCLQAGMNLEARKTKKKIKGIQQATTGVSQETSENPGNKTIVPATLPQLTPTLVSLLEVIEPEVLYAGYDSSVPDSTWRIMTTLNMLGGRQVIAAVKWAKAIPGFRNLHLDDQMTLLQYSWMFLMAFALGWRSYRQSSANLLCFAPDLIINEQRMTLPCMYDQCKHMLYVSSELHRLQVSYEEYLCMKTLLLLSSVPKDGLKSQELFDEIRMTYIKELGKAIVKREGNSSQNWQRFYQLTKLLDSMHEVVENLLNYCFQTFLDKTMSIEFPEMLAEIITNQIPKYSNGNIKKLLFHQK

Test [7] concerns the target Mitogen-activated protein kinase 10 (Mus musculus) (UniProt Q61831). The test can be described thus: JNK3 AlphaScreen Assay (AID 530).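 Note: kinase came from lysate of stimulated human HepG2 cells; signal reports phosphorylation of biotinylated GST-cJun 1-79 at Ser73 with 10 µM ATP; % is set by controls: 0 for no effect and ±100 for the full control effect.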 To be noted: JNK3 lysate, c-Jun phosphorylation; series mostly up to 57.1 µM. A digest of the protocol:
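Room-temperature AlphaScreen kinase assay; pre-activated HepG2 lysate as JNK3 source, biotin-GST-cJun(1-79) substrate, 10 uM ATP, compound 15 min preincubation.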
(In general: Alpha assays give light when donor and acceptor beads are brought close together.)

Test [8] concerns the target 3',5'-cyclic-AMP phosphodiesterase 4B (Homo sapiens) (UniProt Q07343). Briefly: qHTS Assay for Inhibitors of PDE-IV (AID 607; active = well fitted activation curve with a large enough effect in the main read-out, with a control signal flat, not every such curve was filed as active; note: % of control where 0% means no effect). To be noted: HEK293 ACTOne CNG channel cells, membrane potential fluorescence; series mostly up to 22.9 µM. The gist of the method:
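ACTOne HEK293 cells carry a modified cAMP-gated CNG channel and express endogenous PDE4; plated 1000 cells/well, compounds up to 22.9 uM final. Membrane-potential dye fluorescence (ex 535/em 590) was read; parental cells received 10 uM forskolin + 100 uM RO 20-1724.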
On the technique in general: Quantitative high-throughput screening tests each substance at several concentrations.

The target of test [9] is Cytochrome P450 3A4 (Homo sapiens) (UniProt P08684). The test can be described thus: qHTS Assay for Inhibitors and Substrates of Cytochrome P450 3A4 (AID 884; active = well fitted curve in the direction sought with a large enough effect; an effect the other way counts as inactive or inconclusive; note: nearly all actives have a fitted effect of over 50% in size; note: potency is the fitted concentration of half-maximal effect). Conditions: recombinant CYP3A4, Luciferin-PPXE luminescence; series mostly up to 57.1 µM. The gist of the method:
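20 nM human CYP3A4 with 25 uM Luciferin-PPXE (at KM) in 200 mM KPO4, preincubated 10 min with compound; NADPH regeneration started a 60 min RT reaction. Luciferin detected by luminescence, normalized to 57 uM ketoconazole as full inhibition.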

The target is the same in test [10]. The test can be described thus: qHTS Assay for Activators of Cytochrome P450 3A4 (AID 885; active = well fitted curve in the direction sought with a large enough effect; an effect the other way counts as inactive or inconclusive; note: nearly all actives have a fitted effect of over 65% in size; note: potency is the fitted concentration of half-maximal effect). Conditions: recombinant CYP3A4, Luciferin-PPXE luminescence, 60 min; series mostly up to 57.1 µM. A digest of the protocol: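 20nM CYP3A4 + 25uM Luciferin-PPXE (=KM), 200mM KPO4; cpd 10 min RT; NADPH regen, 60 min RT; stop w/ detection buffer, 20 min; luminescence. Normalized to 57 uM ketoconazole.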

Test [11] is described as follows: qHTS Assay for Lipid Storage Modulators (AID 1519; calls by dose curve). Conditions: Drosophila S3 cells, BODIPY lipid droplet/cell ratio, laser cytometry, cells loaded with oleic acid; for activity change, negative = inhibition: at 57.5 µM (top of the series). A digest of the protocol: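 Cells seeded at 5,000 per well were treated with compounds over a concentration series and loaded with oleic acid (400 uM, as added). Lipid droplet fluorescence (488 nm excitation, 500-530 nm channel) was read by laser-scanning cytometry and normalized to 20 uM Triacsin C.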

Test [12] in a line: Primary qHTS for small molecule stabilizers of the endoplasmic reticulum resident proteome: Secreted ER Calcium Modulated Protein (SERCaMP) assay (AID 1508630; active = well fitted curve in the direction sought with a large enough effect; an effect the other way counts as inactive or inconclusive; note: % is set by controls: 0 for no effect and ±100 for the full control effect). To be noted: SH-SY5Y GLuc-SERCaMP (Gaussia luciferase released on ER calcium loss) secretion, thapsigargin, luminescence; series mostly up to 38.4 µM. The gist of the method: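 GLuc-SERCaMP-expressing SH-SY5Y cells, pretreated 16 h with compound, are challenged with thapsigargin to empty ER calcium stores; after 4 h, coelenterazine is added directly to the medium and luminescence is imaged.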

In test [13] the target is Cytochrome P450 2C9 (Homo sapiens) (UniProt P11712). Briefly: qHTS Assay for Inhibitors and Substrates of Cytochrome P450 2C9 (AID 883; active = well fitted curve in the direction sought with a large enough effect; an effect the other way counts as inactive or inconclusive; note: % is set by controls: 0 for no effect and ±100 for the full control effect; nearly all actives have a fitted effect of over 60% in size). Conditions: recombinant CYP2C9, luciferin-H luminescence, 60 min; series mostly up to 57.1 µM. The gist of the method: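 Luminescent read-out of deoxyluciferin hydroxylation, normalized to 57uM sulphaphenazole (AC100). Reaction: 10nM enzyme, 100uM Luciferin-H (equal to KM), 25mM KPO4, 10 min compound preincubation, then 60 min with NADPH regeneration, both at 37C.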
Chain of Cytochrome P450 2C9 (Homo sapiens) (P11712 whole entry, looked up): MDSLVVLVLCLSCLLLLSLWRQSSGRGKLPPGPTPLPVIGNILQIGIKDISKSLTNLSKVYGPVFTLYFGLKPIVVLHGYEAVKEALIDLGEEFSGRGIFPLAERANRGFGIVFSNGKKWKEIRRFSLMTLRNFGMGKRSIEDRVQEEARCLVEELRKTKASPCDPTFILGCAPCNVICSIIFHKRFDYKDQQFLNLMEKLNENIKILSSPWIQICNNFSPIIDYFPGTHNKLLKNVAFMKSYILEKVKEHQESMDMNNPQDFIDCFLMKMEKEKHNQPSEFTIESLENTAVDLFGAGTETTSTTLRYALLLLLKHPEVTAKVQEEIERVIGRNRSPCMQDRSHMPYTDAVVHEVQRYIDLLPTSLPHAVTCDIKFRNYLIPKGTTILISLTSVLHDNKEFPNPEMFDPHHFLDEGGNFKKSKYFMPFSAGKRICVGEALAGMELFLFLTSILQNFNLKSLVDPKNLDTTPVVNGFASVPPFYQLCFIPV

For test [14], the target named is Cytochrome P450 2C19 (Homo sapiens) (UniProt P33261). The test can be described thus: qHTS Assay for Inhibitors and Substrates of Cytochrome P450 2C19 (AID 899; active = well fitted curve in the direction sought with a large enough effect; an effect the other way counts as inactive or inconclusive; note: % is set by controls: 0 for no effect and ±100 for the full control effect; nearly all actives have a fitted effect of over 60% in size). To be noted: recombinant CYP2C19, luciferin-H EGE luminescence; series mostly up to 57.1 µM. A digest of the protocol:
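Luminescence readout of luciferin formed from 10uM Luciferin-H EGE (KM level) by 5 nM CYP2C19 in 50mM KPO4. 60 min NADPH-driven reaction at 37C after 10 min compound preincubation; data scaled to 57uM ketoconazole inhibition.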

The mark [15] stands for this setting: measured here: cell count channel max response.
The mark [16] stands for this setting: measured here: lipid channel max response.

Inconclusive results are not listed. Calls of active or inactive are those of the source. Unless noted, calls come from the whole dose curve; as a rule, active = well fitted curve in either direction with a large enough effect (not every such curve was filed as active); inconclusive = small, poorly fitted or top-dose-only effect, or another doubt; inactive = flat fitted curve, though single readings scatter. Bounds are passed on as bounds.

Chain of Lysosomal acid glucosylceramidase (Homo sapiens) (P04062 whole entry, looked up): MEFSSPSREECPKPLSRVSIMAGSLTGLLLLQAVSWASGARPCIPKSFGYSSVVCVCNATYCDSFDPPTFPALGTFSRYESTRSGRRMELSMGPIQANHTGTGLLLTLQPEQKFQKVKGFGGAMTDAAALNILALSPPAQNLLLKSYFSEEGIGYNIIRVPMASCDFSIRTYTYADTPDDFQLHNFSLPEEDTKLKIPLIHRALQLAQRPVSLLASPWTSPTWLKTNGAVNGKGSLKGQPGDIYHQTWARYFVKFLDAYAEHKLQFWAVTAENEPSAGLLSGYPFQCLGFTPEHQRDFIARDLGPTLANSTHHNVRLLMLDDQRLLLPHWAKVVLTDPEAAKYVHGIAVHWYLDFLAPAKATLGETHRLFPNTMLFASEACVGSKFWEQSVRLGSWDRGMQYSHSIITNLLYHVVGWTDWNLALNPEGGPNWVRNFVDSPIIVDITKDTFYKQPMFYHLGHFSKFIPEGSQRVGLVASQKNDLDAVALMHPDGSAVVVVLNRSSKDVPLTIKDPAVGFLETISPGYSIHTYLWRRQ
Chain of Cytochrome P450 3A4 (Homo sapiens) (P08684 whole entry, looked up): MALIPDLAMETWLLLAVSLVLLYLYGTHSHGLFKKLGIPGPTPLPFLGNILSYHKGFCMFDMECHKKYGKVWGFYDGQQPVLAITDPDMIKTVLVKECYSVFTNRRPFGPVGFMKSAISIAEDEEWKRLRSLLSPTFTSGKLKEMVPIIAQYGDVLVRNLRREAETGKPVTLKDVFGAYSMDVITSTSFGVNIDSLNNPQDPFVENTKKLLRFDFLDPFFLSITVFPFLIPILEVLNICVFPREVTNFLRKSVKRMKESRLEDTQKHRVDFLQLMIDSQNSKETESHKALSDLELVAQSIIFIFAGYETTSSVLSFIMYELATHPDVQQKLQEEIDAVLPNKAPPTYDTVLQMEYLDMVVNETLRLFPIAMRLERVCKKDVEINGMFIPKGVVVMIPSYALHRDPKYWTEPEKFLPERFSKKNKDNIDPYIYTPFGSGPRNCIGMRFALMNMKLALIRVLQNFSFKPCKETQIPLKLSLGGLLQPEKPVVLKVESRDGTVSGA
Chain of 3',5'-cyclic-AMP phosphodiesterase 4B (Homo sapiens) (Q07343 whole entry, looked up): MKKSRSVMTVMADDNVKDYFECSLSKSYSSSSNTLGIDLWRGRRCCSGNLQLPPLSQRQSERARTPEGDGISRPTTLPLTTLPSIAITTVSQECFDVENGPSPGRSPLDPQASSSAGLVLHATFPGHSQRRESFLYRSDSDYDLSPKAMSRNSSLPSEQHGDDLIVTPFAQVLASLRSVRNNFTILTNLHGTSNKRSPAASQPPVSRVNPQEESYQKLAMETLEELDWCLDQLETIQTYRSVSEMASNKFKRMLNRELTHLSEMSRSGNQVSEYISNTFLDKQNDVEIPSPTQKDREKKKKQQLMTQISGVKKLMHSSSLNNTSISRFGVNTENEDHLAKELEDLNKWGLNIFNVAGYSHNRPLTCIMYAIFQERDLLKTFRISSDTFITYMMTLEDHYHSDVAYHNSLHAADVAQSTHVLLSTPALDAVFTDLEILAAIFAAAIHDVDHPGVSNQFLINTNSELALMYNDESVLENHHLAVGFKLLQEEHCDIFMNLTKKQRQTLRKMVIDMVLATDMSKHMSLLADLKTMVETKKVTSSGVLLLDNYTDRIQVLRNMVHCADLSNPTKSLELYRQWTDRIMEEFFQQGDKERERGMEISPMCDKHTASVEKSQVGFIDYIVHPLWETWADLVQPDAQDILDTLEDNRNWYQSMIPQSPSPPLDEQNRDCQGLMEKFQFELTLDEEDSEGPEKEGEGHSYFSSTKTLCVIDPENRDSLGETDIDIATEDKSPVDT
Chain of Cytochrome P450 2C19 (Homo sapiens) (P33261 whole entry, looked up): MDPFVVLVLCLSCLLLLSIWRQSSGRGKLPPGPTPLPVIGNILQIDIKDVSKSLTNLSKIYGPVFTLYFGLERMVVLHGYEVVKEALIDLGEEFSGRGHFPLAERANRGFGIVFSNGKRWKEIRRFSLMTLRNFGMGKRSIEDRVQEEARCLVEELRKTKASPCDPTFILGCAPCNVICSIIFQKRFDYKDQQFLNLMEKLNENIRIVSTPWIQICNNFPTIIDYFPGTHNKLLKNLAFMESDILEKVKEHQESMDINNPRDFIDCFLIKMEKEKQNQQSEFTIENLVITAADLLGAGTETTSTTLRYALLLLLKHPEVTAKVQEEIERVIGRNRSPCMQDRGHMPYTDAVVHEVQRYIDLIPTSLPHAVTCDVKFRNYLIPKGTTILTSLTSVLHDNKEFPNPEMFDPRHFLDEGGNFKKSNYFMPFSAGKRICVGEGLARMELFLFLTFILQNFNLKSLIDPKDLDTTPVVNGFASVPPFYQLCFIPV

`O=C(c1csnn1)N1CCC2(CC1)CN(c1ccccn1)C2`: the results for the Potency in [1], in [6] and in test [10] were > 11.4 µM (inactive), > 46 µM (inactive) and 25.1 µM (active), respectively. Also, the activity change, negative = inhibition in test [2] was -7.48% (inactive); in test [4] it was -19.4% (inactive); in test [11], 4.89% (inactive). Also, the Potency result in [3], in test [8], in [9] and in test [12] was “inactive” throughout. The activity, negative = inhibition in test [5] was -1.49% (inactive). The molecule was called inactive in [7]. Also, the figures for the max response in test [11] (setting [15]) and in test [11] (setting [16]) were 15.6% and 22.2%, respectively.
For the molecule `O=C(c1cccc(F)c1)N1CCC[C@@]2(CCN(c3ccncc3)C2)C1`, the Potency was > 11.4 µM (inactive) in test [1], > 46 µM (inactive) in [6] and 0.316 µM (active) in test [9]. The values for the activity change, negative = inhibition in test [2], in test [4] and in [11] were -0.222% (inactive), -14.9% (inactive) and 6.94% (inactive), respectively. For the same molecule, the Potency result in [3], in test [8], in test [10] and in [12] was “inactive” each time. In [5], the activity, negative = inhibition is -5.12% (inactive). For the same molecule, in [7], the outcome was inactive. Further, the max response in test [11] (setting [15]) stood at 20%; in [11] (setting [16]), 29.4%.
In the case of `COC(=O)N1CCC2(CCN(C(=O)Nc3ccccc3)CC2)CC1`, the figures for the Potency in test [1] and in test [6] were > 11.4 µM (inactive) and > 46 µM (inactive), respectively. The activity change, negative = inhibition in test [2] was -4.41% (inactive); in test [4] it was 4.8% (inactive); in test [11], 5.74% (inactive). Besides, the Potency entry in test [3], in test [8] and in test [12] was “inactive” in each case. The activity, negative = inhibition in test [5] is 0.0402% (inactive). Besides, in test [7], the result was inactive. For the same molecule, the max response in test [11] (setting [15]) turned out to be 8.07%; in test [11] (setting [16]) it was 17.4%.
For `CC(=O)N1CCC2(CC1)CN(c1ccncc1)C2`, the Potency was > 11.4 µM (inactive) in test [1] and > 46 µM (inactive) in test [6]. Moreover, the activity change, negative = inhibition was -4.3% (inactive) in test [2], 0.609% (inactive) in [4] and 2.66% (inactive) in test [11]. Besides, the Potency entry in [3], in test [8], in test [13] and in [12] was “inactive” throughout. Further, the activity, negative = inhibition in test [5] was 0.403% (inactive). Besides, the call in test [7] was inactive. The max response in test [11] (setting [15]) is 11.6%; in test [11] (setting [16]), 16.2%.
`CS(=O)(=O)N1CCC2(CCN(c3cccc(-c4ccccc4)c3)CC2)CC1`: the Potency is > 11.4 µM (inactive) in test [1] and > 46 µM (inactive) in test [6]. Besides, the activity change, negative = inhibition is -1.25% (inactive) in [2], 10.1% (inactive) in [4] and -1.6% (inactive) in test [11]. The Potency result in [3], in [8], in test [13], in test [14] and in test [12] was “inactive” throughout. Moreover, in [5], the activity, negative = inhibition was -21% (inactive). Also, the molecule was classed as inactive in test [7]. In addition, the max response was determined as 19.1% in [11] (setting [15]) and 18.7% in [11] (setting [16]).
For `COC(=O)N1CCC2(CC1)CN(c1ccccn1)C2`, the Potency in test [1] was > 11.4 µM (inactive); in test [6], > 46 µM (inactive); in test [10], 25.1 µM (active). The activity change, negative = inhibition in test [2] is -6.58% (inactive); in test [4], -21.4% (inactive); in test [11], 1.4% (inactive). In addition, the Potency result in test [3], in test [8], in test [9] and in test [12] was “inactive” each time. Also, the activity, negative = inhibition in test [5] is 9.9% (inactive). Also, the call in test [7] was inactive. Moreover, the max response in test [11] (setting [15]) was 2.42%; in test [11] (setting [16]) it was 5.09%.

(Values after PubChem BioAssay (NCATS).)
